The full data set covers some 7,900 targets. This sample favours those with a hit. About 0.6% of all pairs of compound and target were hits. Unmarked numbers belong to inactive results.
compound: C1=CC=C(C=C1)[C@H](COC2=CC3=C(C=C2)NC(=O)N3)NC(=O)C4=CC=CN(C4=O)CC5=CC(=C(C=C5)F)F; assay: log2 fold change, soluble protein after heating vs DMSO (PISA); higher = thermal stabilisation; K562 cells, 10 uM, 30 min; active = over 0.2 and 3.5 SD of the protein, either way, in both replicates (recomputed)
Summary of the method: (§1)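 K562 cells at 2×10^6 cells/mL were exposed to 10 μM compound for 30 min, then aliquots were heated for 3 min across 48°C-58°C, pooled, and extracted in PBS containing 0.5% NP-40 at 4°C. The supernatant after 21,000xg for 90 min was taken as soluble protein and measured by TMTpro 16plex LC-MS/MS with channel sums equalised. Thermal stability is reported relative to control samples, with values from duplicates. Fold changes are given on a log2 scale.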

UniProt P49189, sequence (P49189 whole entry, looked up): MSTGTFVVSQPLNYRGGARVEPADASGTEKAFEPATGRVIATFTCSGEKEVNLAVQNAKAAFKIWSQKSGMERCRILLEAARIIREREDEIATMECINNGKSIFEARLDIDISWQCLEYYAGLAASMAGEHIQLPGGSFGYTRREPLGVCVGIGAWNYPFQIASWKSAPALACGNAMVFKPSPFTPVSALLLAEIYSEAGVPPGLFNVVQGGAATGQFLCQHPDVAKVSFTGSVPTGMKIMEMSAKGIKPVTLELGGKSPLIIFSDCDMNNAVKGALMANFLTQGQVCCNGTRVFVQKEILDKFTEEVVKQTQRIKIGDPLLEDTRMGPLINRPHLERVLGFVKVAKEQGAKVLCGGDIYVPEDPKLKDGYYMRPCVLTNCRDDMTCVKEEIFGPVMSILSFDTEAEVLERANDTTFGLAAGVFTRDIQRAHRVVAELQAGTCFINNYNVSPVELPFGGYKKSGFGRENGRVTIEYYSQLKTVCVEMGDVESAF
UniProt Q99943, sequence (Q99943 whole entry, looked up): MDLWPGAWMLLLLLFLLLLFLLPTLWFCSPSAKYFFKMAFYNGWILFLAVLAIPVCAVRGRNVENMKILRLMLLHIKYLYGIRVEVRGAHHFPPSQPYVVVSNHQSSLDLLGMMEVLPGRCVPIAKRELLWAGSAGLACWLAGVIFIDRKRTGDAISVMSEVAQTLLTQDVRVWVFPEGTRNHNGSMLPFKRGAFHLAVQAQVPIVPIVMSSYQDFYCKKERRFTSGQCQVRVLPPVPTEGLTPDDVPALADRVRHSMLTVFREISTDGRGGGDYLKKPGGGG
UniProt Q86WA6, sequence (Q86WA6 whole entry, looked up): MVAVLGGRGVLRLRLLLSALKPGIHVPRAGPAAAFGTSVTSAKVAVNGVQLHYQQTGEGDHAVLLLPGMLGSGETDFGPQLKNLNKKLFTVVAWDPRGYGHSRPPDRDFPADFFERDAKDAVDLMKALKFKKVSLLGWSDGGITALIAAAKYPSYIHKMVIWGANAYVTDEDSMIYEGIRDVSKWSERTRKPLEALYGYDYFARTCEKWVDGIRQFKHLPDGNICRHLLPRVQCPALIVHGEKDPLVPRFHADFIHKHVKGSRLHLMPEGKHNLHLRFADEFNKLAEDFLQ
UniProt Q9ULX6, sequence (Q9ULX6 whole entry, looked up): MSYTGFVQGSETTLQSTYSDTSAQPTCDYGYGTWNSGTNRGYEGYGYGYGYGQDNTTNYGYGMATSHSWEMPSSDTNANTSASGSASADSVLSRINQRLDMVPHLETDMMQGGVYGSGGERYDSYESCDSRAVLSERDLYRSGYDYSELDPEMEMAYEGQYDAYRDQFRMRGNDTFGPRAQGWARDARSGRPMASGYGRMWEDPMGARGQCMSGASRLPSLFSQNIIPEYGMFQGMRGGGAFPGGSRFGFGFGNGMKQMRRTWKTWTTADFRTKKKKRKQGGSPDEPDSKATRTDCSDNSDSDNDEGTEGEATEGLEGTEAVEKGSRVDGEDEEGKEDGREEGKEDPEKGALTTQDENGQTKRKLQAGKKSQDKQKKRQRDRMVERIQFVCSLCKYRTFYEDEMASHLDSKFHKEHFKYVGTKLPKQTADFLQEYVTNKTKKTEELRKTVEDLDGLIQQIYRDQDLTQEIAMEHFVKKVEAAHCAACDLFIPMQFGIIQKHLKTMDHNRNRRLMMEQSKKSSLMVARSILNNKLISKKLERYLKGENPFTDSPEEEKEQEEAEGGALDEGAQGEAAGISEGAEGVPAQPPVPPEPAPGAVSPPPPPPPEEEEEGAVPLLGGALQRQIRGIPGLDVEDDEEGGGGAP
UniProt Q9Y679, sequence (Q9Y679 whole entry, looked up): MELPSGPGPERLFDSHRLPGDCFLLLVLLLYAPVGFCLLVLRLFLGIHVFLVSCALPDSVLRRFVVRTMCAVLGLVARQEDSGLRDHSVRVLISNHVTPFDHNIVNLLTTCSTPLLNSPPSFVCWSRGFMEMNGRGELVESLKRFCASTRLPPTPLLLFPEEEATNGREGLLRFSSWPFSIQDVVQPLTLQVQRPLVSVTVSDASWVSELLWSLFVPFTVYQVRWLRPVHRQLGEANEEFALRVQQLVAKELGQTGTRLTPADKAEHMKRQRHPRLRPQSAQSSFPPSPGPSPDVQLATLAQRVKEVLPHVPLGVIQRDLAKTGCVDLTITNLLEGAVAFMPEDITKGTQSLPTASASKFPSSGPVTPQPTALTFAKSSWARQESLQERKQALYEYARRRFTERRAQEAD
UniProt Q9H845, sequence (Q9H845 whole entry, looked up): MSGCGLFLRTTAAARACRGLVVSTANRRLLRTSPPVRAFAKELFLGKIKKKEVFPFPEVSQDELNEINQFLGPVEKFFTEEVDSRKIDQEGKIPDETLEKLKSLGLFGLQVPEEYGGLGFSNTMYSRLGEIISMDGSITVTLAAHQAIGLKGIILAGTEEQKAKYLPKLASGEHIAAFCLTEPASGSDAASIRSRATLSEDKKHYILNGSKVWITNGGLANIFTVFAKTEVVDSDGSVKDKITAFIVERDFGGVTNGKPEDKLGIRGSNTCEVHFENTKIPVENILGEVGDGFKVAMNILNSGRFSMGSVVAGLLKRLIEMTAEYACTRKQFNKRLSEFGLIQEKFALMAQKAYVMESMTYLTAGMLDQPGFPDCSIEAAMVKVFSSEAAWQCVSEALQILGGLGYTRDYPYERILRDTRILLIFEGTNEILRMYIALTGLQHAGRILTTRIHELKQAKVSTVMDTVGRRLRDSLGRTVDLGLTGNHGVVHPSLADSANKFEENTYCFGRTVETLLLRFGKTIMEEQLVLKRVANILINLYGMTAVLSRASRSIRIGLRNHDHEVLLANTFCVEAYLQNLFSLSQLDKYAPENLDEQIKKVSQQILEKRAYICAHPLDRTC
UniProt P56211, sequence (P56211 whole entry, looked up): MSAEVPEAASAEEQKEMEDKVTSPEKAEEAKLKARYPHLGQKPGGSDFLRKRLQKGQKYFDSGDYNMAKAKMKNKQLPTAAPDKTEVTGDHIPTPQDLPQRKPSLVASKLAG
UniProt P55263, sequence (P55263 whole entry, looked up): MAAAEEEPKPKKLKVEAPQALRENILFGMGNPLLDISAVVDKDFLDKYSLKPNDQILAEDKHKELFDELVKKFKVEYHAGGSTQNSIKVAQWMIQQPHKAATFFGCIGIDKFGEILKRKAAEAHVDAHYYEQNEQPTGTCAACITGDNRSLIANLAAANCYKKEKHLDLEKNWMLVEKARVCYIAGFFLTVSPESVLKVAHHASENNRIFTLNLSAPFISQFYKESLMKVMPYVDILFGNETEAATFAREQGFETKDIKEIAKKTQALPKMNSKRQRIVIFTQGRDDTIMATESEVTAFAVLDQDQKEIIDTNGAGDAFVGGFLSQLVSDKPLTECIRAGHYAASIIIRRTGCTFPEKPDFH
UniProt Q15057, sequence (Q15057 whole entry, looked up): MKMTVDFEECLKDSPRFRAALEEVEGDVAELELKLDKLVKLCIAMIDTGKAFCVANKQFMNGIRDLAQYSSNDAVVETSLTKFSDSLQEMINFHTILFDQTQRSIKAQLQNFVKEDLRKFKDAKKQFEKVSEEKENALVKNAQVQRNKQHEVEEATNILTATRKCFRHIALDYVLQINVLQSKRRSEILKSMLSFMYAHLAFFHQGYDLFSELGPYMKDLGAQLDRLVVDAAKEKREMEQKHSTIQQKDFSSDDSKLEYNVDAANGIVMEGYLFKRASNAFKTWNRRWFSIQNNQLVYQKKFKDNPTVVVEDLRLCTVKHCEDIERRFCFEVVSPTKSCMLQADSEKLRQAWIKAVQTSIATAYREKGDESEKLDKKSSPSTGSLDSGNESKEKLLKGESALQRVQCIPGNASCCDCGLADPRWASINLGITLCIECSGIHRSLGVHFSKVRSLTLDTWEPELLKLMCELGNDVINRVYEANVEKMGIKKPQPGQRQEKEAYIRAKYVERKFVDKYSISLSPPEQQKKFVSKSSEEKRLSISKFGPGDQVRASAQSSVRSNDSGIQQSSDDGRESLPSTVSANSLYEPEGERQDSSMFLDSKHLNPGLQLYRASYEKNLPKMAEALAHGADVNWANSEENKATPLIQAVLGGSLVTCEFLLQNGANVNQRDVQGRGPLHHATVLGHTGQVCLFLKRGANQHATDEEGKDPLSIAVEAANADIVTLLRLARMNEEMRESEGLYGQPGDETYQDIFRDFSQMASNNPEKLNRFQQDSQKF
UniProt Q9UQB8, sequence (Q9UQB8 whole entry, looked up): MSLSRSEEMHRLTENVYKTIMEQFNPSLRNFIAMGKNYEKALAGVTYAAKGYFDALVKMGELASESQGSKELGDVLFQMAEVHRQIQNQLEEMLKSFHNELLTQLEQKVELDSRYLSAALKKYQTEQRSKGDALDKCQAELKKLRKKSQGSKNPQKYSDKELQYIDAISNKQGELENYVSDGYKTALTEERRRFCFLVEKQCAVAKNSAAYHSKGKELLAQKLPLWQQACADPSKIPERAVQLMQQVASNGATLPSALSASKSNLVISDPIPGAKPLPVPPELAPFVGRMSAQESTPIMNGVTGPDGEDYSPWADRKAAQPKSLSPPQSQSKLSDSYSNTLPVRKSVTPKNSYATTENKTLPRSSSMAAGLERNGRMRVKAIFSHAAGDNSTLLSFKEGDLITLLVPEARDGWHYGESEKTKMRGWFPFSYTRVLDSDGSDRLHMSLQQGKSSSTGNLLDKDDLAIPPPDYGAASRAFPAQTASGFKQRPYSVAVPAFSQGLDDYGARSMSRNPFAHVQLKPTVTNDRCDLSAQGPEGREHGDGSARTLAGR
UniProt Q9NUQ2, sequence (Q9NUQ2 whole entry, looked up): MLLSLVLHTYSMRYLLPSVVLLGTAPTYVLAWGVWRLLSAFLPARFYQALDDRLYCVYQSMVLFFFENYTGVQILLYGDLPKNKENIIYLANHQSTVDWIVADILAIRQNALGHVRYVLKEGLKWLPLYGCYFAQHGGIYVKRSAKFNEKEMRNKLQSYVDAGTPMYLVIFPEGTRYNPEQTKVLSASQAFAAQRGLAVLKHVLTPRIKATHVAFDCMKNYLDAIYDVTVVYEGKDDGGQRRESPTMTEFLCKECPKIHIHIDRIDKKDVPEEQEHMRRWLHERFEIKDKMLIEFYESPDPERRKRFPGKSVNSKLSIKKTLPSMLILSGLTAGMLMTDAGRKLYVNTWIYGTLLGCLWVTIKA

| Target | log2 fold change |
| --- | --- |
| ACAD9 (UniProt Q9H845) | 0.012 |
| ATRN (UniProt O75882) | -0.011 |
| AKAP8L (UniProt Q9ULX6) | -0.011 |
| BPHL (UniProt Q86WA6) | -0.015 |
| ATP1B3 (UniProt P54709) | 0.012 |
| BRD3 (UniProt Q15059) | 0.002 |
| ADK (UniProt P55263) | 0.026 |
| ATP13A2 (UniProt Q9NQ11) | 0.031 |
| ANXA5 (UniProt P08758) | -0.036 |
| APOH (UniProt P02749) | -0.265 |
| APOB (UniProt P04114) | 0.041 |
| ARPP19 (UniProt P56211) | 0.003 |
| ATP13A3 (UniProt Q9H7F0) | -0.038 |
| ALG14 (UniProt Q96F25) | -0.008 |
| ADPRHL2 (UniProt Q9NX46) | -0.09 |
| ADD2 (UniProt P35612) | 0.005 |
| ALDH9A1 isoform 3 (UniProt P49189) | -0.007 |
| BAIAP2 (UniProt Q9UQB8) | -0.019 |

| Target | log2 fold change |
| --- | --- |
| ACSL1 (UniProt P33121) | -0.019 |
| ABHD16A (UniProt O95870) | -0.005 |
| ALDH9A1 (UniProt P49189) | 0.059 |
| BTAF1 (UniProt O14981) | 0.051 |
| AUP1 (UniProt Q9Y679) | -0.044 |
| BRD4 (UniProt O60885) | -0.116 |
| ADD3 (UniProt Q9UEY8) | 0.019 |
| BOP1 (UniProt Q14137) | 0.096 |
| ASH2L (UniProt Q9UBL3) | 0.016 |
| BCAP29 isoform 2 (UniProt Q9UHQ4) | -0.017 |
| AARS2 (UniProt Q5JTZ9) | -0.047 |
| BUB1B isoform 3 (UniProt O60566) | -0.077 |
| AURKA (UniProt O14965) | 0 |
| ARAF (UniProt P10398) | -0.05 |
| AGPAT5 (UniProt Q9NUQ2) | -0.015 |
| ACAP2 (UniProt Q15057) | -0.009 |
| AGPAT1 (UniProt Q99943) | -0.006 |
| ARFGEF1 (UniProt Q9Y6D6) | -0.012 |

compound: CC1=C(SC2=C1C(=N[C@H](C3=NN=C(N32)C)CC(=O)N)C4=CC=C(C=C4)Cl)C; assay: as above
Summary of the method: as §1

| Target | log2 fold change |
| --- | --- |
| ACAD9 (UniProt Q9H845) | 0.028 |
| ATRN (UniProt O75882) | -0.031 |
| AKAP8L (UniProt Q9ULX6) | -0.186 |
| BPHL (UniProt Q86WA6) | 0.052 |
| ATP1B3 (UniProt P54709) | 0.042 |
| BRD3 (UniProt Q15059) | 1.9 (active) |
| ADK (UniProt P55263) | 0.036 |
| ATP13A2 (UniProt Q9NQ11) | -0.075 |
| ANXA5 (UniProt P08758) | 0.04 |
| APOH (UniProt P02749) | -0.106 |
| APOB (UniProt P04114) | 0.028 |
| ARPP19 (UniProt P56211) | 0.021 |
| ATP13A3 (UniProt Q9H7F0) | 0.008 |
| ALG14 (UniProt Q96F25) | 0.019 |
| ADPRHL2 (UniProt Q9NX46) | 0.08 |
| ADD2 (UniProt P35612) | 0.044 |
| ALDH9A1 isoform 3 (UniProt P49189) | 0.029 |
| BAIAP2 (UniProt Q9UQB8) | 0.071 |

| Target | log2 fold change |
| --- | --- |
| ACSL1 (UniProt P33121) | 0.043 |
| ABHD16A (UniProt O95870) | 0.011 |
| ALDH9A1 (UniProt P49189) | -0.193 |
| BTAF1 (UniProt O14981) | -0.003 |
| AUP1 (UniProt Q9Y679) | 0.053 |
| BRD4 (UniProt O60885) | 2.22 (active) |
| ADD3 (UniProt Q9UEY8) | 0.034 |
| BOP1 (UniProt Q14137) | -0.099 |
| ASH2L (UniProt Q9UBL3) | -0.013 |
| BCAP29 isoform 2 (UniProt Q9UHQ4) | 0.029 |
| AARS2 (UniProt Q5JTZ9) | 0.081 |
| BUB1B isoform 3 (UniProt O60566) | -0.004 |
| AURKA (UniProt O14965) | 0.148 |
| ARAF (UniProt P10398) | -0.003 |
| AGPAT5 (UniProt Q9NUQ2) | 0.064 |
| ACAP2 (UniProt Q15057) | -0.001 |
| AGPAT1 (UniProt Q99943) | 0.075 |
| ARFGEF1 (UniProt Q9Y6D6) | 0.034 |
